Here are results for 96 compounds from PubChem BioAssay AID624483 (NMMLSC, 2012).

Out of some 360,000 compounds screened, about 11,000 (3.1%) were called active. Roughly 2% stayed inconclusive and do not appear here. The entries come from a sample that favours actives as a whole. A number with no mark means an inactive call. Rule as the data show it: active = fluorescence intensity above about 16000; inconclusive = no clear call, values can overlap the other calls; inactive = below that.

This assay is described as follows: counter-screen for toxin protease inhibitors: compound fluorescence, primary screen, artefact control for toxin protease inhibitor project, biochemical, multiplex microsphere, HTS (AID 624483). Conditions: compound autofluorescence counterscreen, microsphere flow cytometry; stronger effect = higher value. Background: Counterscreens check selectivity or assay interference.
For `CCCCN(CC)C(=O)CN(C)S(=O)(=O)c1cccc2nsnc12`, the fluorescence intensity was 6470. With `N#Cc1cccc(NC(=O)c2cc(C3CCCCN3C(=O)CCc3ccccc3)on2)c1` (stereo unspecified), the fluorescence intensity was 4290. Turning to `CCOC(=O)[C@]12CCCC=C1N(Cc1cccc3ccccc13)C(=O)[C@H](CC(=O)NCC13CC4CC(CC(C4)C1)C3)C2`, the fluorescence intensity was 5880. As to `c1ccc2c(CSCc3nc4ccccc4[nH]3)cccc2c1`, the fluorescence intensity was 21700 (active).

Consider `COc1ccccc1C(=O)Nc1ccc(Nc2ccccc2)cc1`, for which the fluorescence intensity is 4350. To `Cc1oc(-c2ccccc2Cl)[n+]([O-])c1C` belongs 25200 (active); to `Cc1ccc(Cc2c(-c3ccco3)nc3ccc(Cl)cn23)cc1`, 5920; to `CC1CCCN(C(=O)Cn2c(=O)oc3ccccc32)C1` (stereo unspecified), 3850. To `CC1(C(=O)NCc2ccc(F)c(F)c2)Cc2c(-c3ccc4c(c3)OCO4)ccnc2O1` (stereo unspecified) belongs 2890; to `Cc1ccc(NC2CCCN(C(=O)CCc3cn[nH]c3)C2)cc1C` (stereo unspecified), 4290; to `CN(C(=O)c1c(Cl)cnn1C)C12CC3CC(CC(C3)C1)C2`, 2490.

Regarding `CCCn1cc(SCC(N)=O)c2ccccc21`, the fluorescence intensity was 6190. To `CCOCCCN1C(=O)CN(C2CCCCC2)C(=O)C1c1ccc(OCC)c(OC)c1` (stereo unspecified) belongs 15500; to `Cc1cccc(C)c1N1CCN(S(=O)(=O)N2CCCCC2)CC1`, 3490.

Consider `Cc1ccc(Cn2cc(CN3CC(N4CCN(C)CC4)CS3(=O)=O)nn2)cc1` (stereo unspecified), for which the fluorescence intensity was 5630. To `COc1ccc(N2CCN(CCNC(=O)Nc3cc(Cl)ccc3Cl)CC2)cc1` belongs 3500; to `Cc1ccc(N=Cc2c(O)n(-c3nccs3)c(=O)c3ccccc23)c(C)c1`, 2410; to `COC(=O)c1sc2ncccc2c1OCc1ccc(Cl)cc1Cl`, 23500 (active). Consider `CC1=C(C(=O)N(C(C)C)C(C)C)CC(CC(=O)NCCCCc2ccccc2)C(=O)N1CCC1=CCCCC1` (stereo unspecified), for which the fluorescence intensity is 5390. To `CCOc1cc2[nH]c(=S)n(Cc3ccc(C(=O)NCCOC)cc3)c(=O)c2cc1OCC` belongs 20100 (active); to `COC(=O)c1ccc(CSc2nncn2C)cc1`, 11000; to `COc1ccc(C)cc1S(=O)(=O)N(CC(=O)Nc1cccc([N+](=O)[O-])c1)c1ccc(C)cc1`, 2390. For `CCN(CC)C(=O)CSc1ncnc2c1cnn2-c1ccccc1`, the fluorescence intensity was 3150. As for `O=C(NCC1CCCO1)c1cc2c(s1)CCCC2` (stereo unspecified), the figure is 8290; as for `Cc1ccc(Sc2ccc(NC(=O)c3ccc(F)cc3)cc2C#N)cc1`, 4940.

As for `Cc1nc2ccccc2c2oc(C(=O)NCCCN3CCC(C)CC3)cc12`, the fluorescence intensity is 6790. Take `Cc1ccc(CN2CC(N3CCC(Cc4ccccc4)CC3)CS2(=O)=O)cc1` (stereo unspecified): the fluorescence intensity is 6680. Consider `NC(=O)CSC1=Nc2ccccc2C2=NC(CCC(=O)NCc3ccc(F)cc3)C(=O)N12` (stereo unspecified), for which the fluorescence intensity was 3100. To `COc1ccc(OC)c(C(=O)c2ccc(C(=O)O)cc2)c1` belongs 16800 (active); to `COc1nc(Oc2ccc(=O)n(C)n2)nc(N(C)C)n1`, 2790. As for `CN(C)C(CNC(=O)c1cccc(C#N)c1)c1ccco1` (stereo unspecified), the figure is 3360; as for `COc1ccc(C(=O)N2CCCCC2c2cc(C(=O)Nc3ccccc3)no2)cc1` (stereo unspecified), 3670. In the case of `O=C(COc1ccc([N+](=O)[O-])cc1Cl)Nc1ccc2[nH]c(=O)[nH]c2c1`, the fluorescence intensity is 4100. For `Cc1ccccc1CSc1nnc(-c2ccccn2)n1N`, the fluorescence intensity was 16200 (active). As to `O=S(=O)(NCCNS(=O)(=O)c1ccccc1)c1ccccc1`, the fluorescence intensity is 22900 (active). As for `CCCCN(CCCC)CCNC(=O)CN1C(=O)COc2ccc(S(=O)(=O)N3CCOCC3)cc21`, the figure is 5470; as for `Cc1nc2c(OCc3cccc(Cl)c3)cccn2c1N(C)CC1CC1`, 3860. As for `Cc1ccc(NC(=O)NC2CCCCC2)cc1S(=O)(=O)N1CCOCC1`, the figure is 3370; as for `Cc1ccc(C(=O)Nc2ccccc2C(=O)NC2CCCCC2)cc1S(=O)(=O)N1CCOCC1`, 16600 (active). As for `CC(=O)N(OCc1ccc(OC(C)C)c(Cl)c1)C(C)=O`, the figure is 4420; as for `CCNC(=O)C1(C)CCN(C(=O)c2ccccc2)C1` (stereo unspecified), 3880; as for `CCOc1ccc(NC(=O)CC2NCCNC2=O)cc1` (stereo unspecified), 4570. Regarding `O=C(c1cccc(Br)c1)N1CCN(C2=NS(=O)(=O)c3ccccc32)CC1`, the fluorescence intensity was 5480. To `O=S(=O)(NCCc1ccncc1)c1ccccc1` belongs 3020.

As to `OCc1nc(CO)n(Cc2ccccc2)n1`, the fluorescence intensity is 20000 (active). Turning to `COCCNCCOCCOc1cccc(OC)c1`, the fluorescence intensity is 2470.

For `O=C(CSc1ncccn1)N1CCCC1`, the fluorescence intensity was 5480. Regarding `CCS(=O)(=O)c1ccc2oc(SCC(=O)N3c4ccccc4CC3C)nc2c1` (stereo unspecified), the fluorescence intensity was 8960.

For the compound `O=C(NCc1ccc2c(c1)OCO2)C1CCCN(S(=O)(=O)c2cccs2)C1` (stereo unspecified), the fluorescence intensity was 5650. To `CC(=O)c1cc(NC(=O)c2ccccc2)c(=O)oc1/C=C/N(C)C` belongs 24500 (active). As to `CN1OC[C@@H]2CN(S(=O)(=O)c3cccc4ccccc34)[C@H](c3ccc(N4CCCCC4)cc3)C[C@@H]21`, the fluorescence intensity was 25600 (active).

As for `O=c1c2ccccc2ncn1/N=C/c1ccccc1`, the fluorescence intensity is 3940.

With `CS(=O)(=O)N(CC(=O)Nc1ccc(Cl)c(Cl)c1)C1CCCCC1`, the fluorescence intensity is 21700 (active). To `COc1ccc(C=C2CCC3C(CCCC34OCCO4)C2=O)cc1` (stereo unspecified) belongs 2890; to `COC(=O)Cc1nc2c(N)nc(N)nc2[nH]c1=O`, 4130.

Regarding `Fc1ccc(-n2c(Cc3ccccc3)nnc2SCc2nc(-c3ccc(Cl)cc3)no2)cc1`, the fluorescence intensity is 25000 (active).

On to `N[C@@H](Cc1c[nH]c2ccccc12)c1nnc(SCc2c(F)cccc2Cl)o1`, for which the fluorescence intensity was 22800 (active). As for `CN(C)c1ccnc(Oc2ccc(F)cc2)c1C#N`, the figure is 8110; as for `Cc1noc(C)c1-c1ccc(C(=O)NCc2ccncc2)c2occc12`, 3470; as for `CCc1ccc(C(=O)COC(=O)c2ccco2)cc1`, 5070. To `C(=N/N1CCN(c2ccccc2)CC1)/c1cccs1` belongs 23100 (active); to `Cc1ccc([C@H]2N[C@]3(CCCN(CC4CCCCC4)C3=O)[C@H]3C(=O)N(Cc4ccccc4)C(=O)[C@@H]23)cc1`, 3930; to `CCOC(=O)c1ccn(S(=O)(=O)c2ccc(C)cc2)c1-c1ccccc1`, 5920.

With `CCc1nc2c(OCCc3cccc(OC)c3)cccn2c1N(C)C(=O)c1ccc(C)cc1`, the fluorescence intensity was 3510. To `Cc1c(C(=O)Nc2ccccn2)oc2ccc(Br)cc12` belongs 5620; to `O=C(CN1CCN(S(=O)(=O)c2ccc(Cl)s2)CC1)NCc1ccc(Cl)cc1`, 19600 (active).

In the case of `COc1ccc(C(=O)NCc2ccccc2C)cc1S(=O)(=O)NC1CCCC1`, the fluorescence intensity was 3480. To `O=C(CSc1nc2ccccc2o1)N1CCN(c2ccccc2)CC1` belongs 2560; to `CNC(=O)c1csc(-c2ccccc2)n1`, 22300 (active); to `c1ccc2c(NC3C4CC5CC(C4)CC3C5)nc(N3CCOCC3)nc2c1` (stereo unspecified), 4640.

Consider `O=C(COC(=O)c1ccc(Cl)nc1)NCc1cccs1`, for which the fluorescence intensity is 4330. For the compound `COc1ncnc2c1ncn2CCCNCCN1CCOCC1`, the fluorescence intensity was 3370. With `CCc1ccc2nc(Nc3ncc(C(C)=O)c(C)n3)nc(C)c2c1`, the fluorescence intensity was 3620. As for `Cc1ccc(NS(=O)(=O)c2ccc(-c3coc(C)n3)cc2)c(C)c1`, the fluorescence intensity is 5350. As for `N#C/C(=C\c1cccnc1)C(=O)Nc1ccc(SC(F)F)cc1`, the figure is 3830; as for `Cc1ccccc1-c1ccc(Nc2ccc(C(=O)N3CCOCC3)cc2)nn1`, 16400 (active). To `Cc1cc(Cl)ccc1NNC(=O)c1snnc1C` belongs 3890. As for `Cc1cc(C)cc(-c2nnc(SCC(=O)NC3CC3)o2)c1`, the figure is 8900; as for `Cn1ncc(Br)c1C(=O)NCc1cccs1`, 23700 (active); as for `c1ccc(COc2nsnc2N2CCOCC2)cc1`, 4190. In the case of `O=C(CCC(=O)Nc1ccccc1)N/N=C/c1ccccc1F`, the fluorescence intensity was 2560. As for `O=C(Nc1ccc2c(c1)OCCO2)C(C1CC1)N1CCC(Cc2ccccc2)CC1` (stereo unspecified), the fluorescence intensity was 5440. As to `O=C1c2ccccc2C(=O)N1CCCCCCN1C(=O)c2ccccc2C1=O`, the fluorescence intensity is 3880.

Take `COc1ccc(-c2noc(CSc3ccc(C)cc3)n2)cc1`: the fluorescence intensity was 24000 (active). To `CC(Oc1ccccc1F)C(=O)NN` (stereo unspecified) belongs 2470; to `c1ccc2c(CNn3cnnc3)cccc2c1`, 2660.

For `O=C(O)C1CCCN1S(=O)(=O)c1ccc2c(c1)CCC2` (stereo unspecified), the fluorescence intensity is 7810. To `CN(CC#CCC(c1ccccc1)c1ccccc1)C(C)(C)C` belongs 13300. For the compound `COc1ccccc1-c1cc(NC(C)=O)c2ncc(-c3ccc(F)cc3)n2c1`, the fluorescence intensity was 3190. To `CN1OC[C@@H]2CN(S(=O)(=O)c3cccc(C(F)(F)F)c3)[C@H](c3ccc(-c4cc5ccccc5o4)cc3)C[C@@H]21` belongs 3760. To `Clc1ccc(Cl)c(Oc2ccc(Oc3nc(Cl)ccc3Cl)cc2)n1` belongs 16400 (active); to `COC(=O)c1sccc1NS(=O)(=O)c1ccc(F)cc1F`, 3170; to `Cc1ccccc1-c1csc(C(O)c2cccc(Cl)c2)n1` (stereo unspecified), 3550.

With `Oc1ccc(CNc2ccccc2O)cc1`, the fluorescence intensity was 3590. To `COc1ccc(CN2CN(C(C)C)CSC2=S)cc1` belongs 24500 (active). As for `CCCCc1nc2ccc(F)cc2cc1C`, the figure is 6420.
